Results filed as inconclusive are left out. The source made the active and inactive calls. Calls follow the shape of the dose curve; as a rule, active = well fitted activation curve with a large enough effect in the signal ratio in the repeat runs (not every such curve was filed as active); inconclusive = weak or mixed curves; inactive = flat fitted curve, though single readings scatter; the % refers to the signal ratio.
% is scaled to controls: 0 for no effect and ±100 for the full control effect.

The test can be described thus: qHTS assay to identify small molecule agonists of the hypoxia (HIF-1) signaling pathway (AID 1224846). The note with it: HRE-bla ME-180 cells, beta-lactamase ratio, 17 h; series mostly up to 76.8 µM; activation: at the top concentration. Put shortly:
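Cell line: CellSensor HRE-bla ME-180; 2,000 cells/well; 0.5% dialyzed FBS; 5 h preincubation; DMSO compound pin transfer; 17 h, 37C, 5% CO2; CCF4-AM added; bla FRET signal scored for activation.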
In general terms: Quantitative high-throughput screening tests each substance at several concentrations.
In the case of `O=C(O)c1cn(-c2ccc(F)cc2)c2cc(N3CCNCC3)c(F)cc2c1=O`, the Potency entry is “inactive”.

As for `O=C(Oc1ccccc1)c1ccccc1O`, the Potency result was “inactive”.

As to `CCN1CCCC1CNC(=O)c1cc(S(=O)(=O)CC)c(N)cc1OC` (stereo unspecified), the “activation” value is -0.647% [at 35.5 µM] (inactive).

For the compound `OCC(CO)N[C@H]1C[C@](O)(CO)[C@@H](O)[C@H](O)[C@H]1O`, the “activation” value was 0.068% [at 35.5 µM] (inactive).

With `O=C(O)c1cccc(C(=O)O)c1`, the Potency entry was “inactive”.

In the case of `CC1COC(=O)O1` (stereo unspecified), the Potency result was “inactive”.

For the compound `c1cc(C(c2ccc(OCC3CO3)cc2)C(c2ccc(OCC3CO3)cc2)c2ccc(OCC3CO3)cc2)ccc1OCC1CO1` (stereo unspecified), the “activation” value is 0.493% (inactive).

On to `CCCC(=O)c1ccccc1`, for which the “activation” value is -0.639% (inactive).

As to `C=C(C)C1CC=C(C)C(OC(C)=O)C1` (stereo unspecified), the Potency entry was “inactive”.

In the case of `CC(C)(C)NCC(O)COc1ccccc1OCC1CCCO1` (stereo unspecified), the “activation” value was 0.366% [at 35.5 µM] (inactive).

For `CC(=O)OCCOCCOCCOC(C)=O`, the Potency result is “inactive”.

On to `COC(=O)/C=C/c1ccccc1`, for which the Potency result is “inactive”.

On to `CCC(C)(C)C(=O)O[C@H]1C[C@@H](C)C=C2C=C[C@H](C)[C@H](CC[C@@H]3C[C@@H](O)CC(=O)O3)[C@H]21`, for which the “activation” value is 0.425% (inactive).

As to `O=C(O)CCc1ccccc1`, the “activation” value was 0.656% (inactive).

Consider `OCCN1CCNCC1`, for which the “activation” value is -0.0458% (inactive).

As for `[Cl][In]([Cl])[Cl]`, the Potency result is “inactive”.

With `CC(C)CCOC(=O)c1ccc(N(C)C)cc1`, the “activation” value is -0.122% [at 35.5 µM] (inactive).

Take `Cc1cc(C2(c3cc(C)c(O)cc3C)OS(=O)(=O)c3ccccc32)c(C)cc1O`: the Potency result is “inactive”.

In the case of `CCOC(=O)C(C)C(C)=O` (stereo unspecified), the “activation” value is -0.25% (inactive).

`CCC[C@H](N[C@@H](C)C(=O)N1[C@H](C(=O)O)C[C@@H]2CCCC[C@@H]21)C(=O)OCC`: the Potency result is “inactive”.

As to `O=c1n(CC2CO2)c(=O)n(CC2CO2)c(=O)n1CC1CO1` (stereo unspecified), the “activation” value was -2.05% (inactive).

Values taken from PubChem BioAssay (Tox21).
